Test results as given in PubChem BioAssay (NCI).
This is part of a sample that, as a whole, favours compounds with a hit. Of some 79,000 tested, about 15% had one in any assay. Rule as the data show it: active = growth inhibition above about 70%; inactive = the rest.

How the values were obtained:
[1] = NCI Yeast Anticancer Drug Screen. Data for the rad50 strain (AID 155);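 also: 0% = growth of vehicle-only cultures of the same strain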; details: S. cerevisiae rad50 strain growth inhibition; at 50.0 µM; active compounds read high
Method in brief: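 Inhibition values express reduced yeast growth in compound-treated cultures relative to vehicle-treated controls.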

[2] = NCI Yeast Anticancer Drug Screen. Data for the mec2-1 strain (AID 157); details: S. cerevisiae mec2-1 strain, at 50.0 µM, active compounds read high
Method in brief: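 Vehicle-treated cultures served as reference for growth inhibition of compound-exposed mec2-1 yeast.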

[3] = NCI Yeast Anticancer Drug Screen. Data for the sgs1 mgt1 strain (AID 161);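 also: 0% = growth of cultures given vehicle only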; details: S. cerevisiae sgs1 mgt1 strain, at 50.0 µM, active compounds read high
Method in brief: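 Genetically altered yeast, compound exposure, growth inhibition relative to vehicle.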

[4] = NCI Yeast Anticancer Drug Screen. Data for the cln2 rad14 strain (AID 165);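 also: 0% = growth equal to vehicle treated cultures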; details: S. cerevisiae cln2 rad14 strain, at 50.0 µM, active compounds read high
Method in brief: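 Each compound was tested on cln2 rad14 yeast. Inhibition of growth was calculated against vehicle-exposed controls.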

[5] = NCI Yeast Anticancer Drug Screen. Data for the bub3 strain (AID 167); details: S. cerevisiae bub3 mutant strain, at 50.0 µM, active compounds read high
Method in brief: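 Steps: expose the mutant yeast strain to compound; grow alongside vehicle-treated cultures; measure growth; express inhibition against the vehicle cultures.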

[6] = NCI Yeast Anticancer Drug Screen. Data for the mlh1 rad18 strain (AID 175); details: S. cerevisiae mlh1 rad18 strain growth inhibition; at 50.0 µM; active compounds read high
Method in brief: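 Vehicle-treated cultures served as the reference for growth inhibition in a yeast strain carrying DNA damage repair alterations exposed to each compound.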

Measured: growth inhibition

N#Cc1nc(COCc2ccccc2)oc1N
inactive: [1] -19.9% | [2] -12.5% | [3] -5.45% | [4] 1.75% | [5] -19.5% | [6] -10.9%

CCOC(=O)CCC(=O)C(=O)OCC
inactive: [1] 13.1% | [2] -24.8% | [3] 13.2% | [4] 20.9% | [5] 1.4% | [6] 20.1%

O=C(Cc1ccccc1)NN1C(=O)C(Cl)C1c1ccccc1 (stereo unspecified)
inactive: [1] -10.3% | [2] 15.2% | [3] -12.5% | [4] 4.8% | [5] -5% | [6] -2.3%

CC(C)=CCC1=C(O)c2ccccc2C(=O)C1=O
inactive: [1] 16.6% | [2] 5.15% | [3] 14.2% | [4] 0.4% | [5] -4.25% | [6] 13.1%

CCN(CC)CCNc1ccc2ncn3c4ccccc4c(=O)c1c23
inactive: [1] 19.9% | [2] 8.85% | [3] -16.1% | [4] 33.1% | [5] 29.1% | [6] 42.9%

Cc1nc(C(N)=S)sc1C(=O)CC(=O)C(=O)Nc1ccccc1[N+](=O)[O-]
inactive: [1] 0.15% | [2] -9% | [3] 10.8% | [4] 7% | [5] 17.4% | [6] 1.95%

CNC(=S)c1ccc(Cl)cc1
inactive: [1] 12.3% | [2] -20.6% | [3] -15.1% | [4] -29.8% | [5] -2.05% | [6] 11.3%

O=C1OC(=O)c2c1ccc1ccccc21
inactive: [1] -6% | [2] -21.6% | [3] 6.8% | [4] -8.35% | [5] 0.95% | [6] 14.8%

Cn1ccc(=O)n(C)c1=O
inactive: [1] -8.15% | [2] -10.8% | [3] 2% | [4] 5.15% | [5] 5.05% | [6] 2.25%

COc1cccc(-c2cc(=O)c3cc(N4CCCC4)ccc3[nH]2)c1
inactive: [1] -26.3% | [2] -15.2% | [3] -19.9% | [4] 8.6% | [5] -21.6% | [6] -19.1%

O=S(c1ccccc1)[C@H]1CC2C3CC4C2C4C31 (stereo partly specified)
inactive: [1] 2.3% | [2] 4.7% | [3] -1.7% | [4] 4.45% | [5] 19.9% | [6] 17.9%

O=C(O)c1cnc2cc3c(cc2c1Nc1cccc(C(F)(F)F)c1)OCO3
inactive: [1] 29% | [2] -8.85% | [3] 5.15% | [4] 6.7% | [5] 29.4% | [6] 4.05%

COc1cc(/C=C(\C#N)C(N)=C(C#N)C#N)cc(O)c1O
inactive: [1] -32.5% | [2] -20.8% | [3] -19.6% | [4] 0.65% | [5] -24.3% | [6] -18.8%

Cc1ccccc1-n1c(=O)sc2c(=O)n(-c3ccccc3)c(=S)[nH]c21
inactive: [1] -11.2% | [2] -23.4% | [3] 6.9% | [4] 6.2% | [5] 0.6% | [6] -18.9%

O=C1NC(=O)N(C(F)(F)F)C(F)(F)N1C(F)(F)F
inactive: [1] 1.25% | [2] 4.55% | [3] 3.75% | [4] 30.9% | [5] 5.8% | [6] 23.1%

COC(=O)c1nnn(-c2ccc(C)c(C)c2)c1C(=O)c1ccccc1
inactive: [1] -2.7% | [2] -2.5% | [3] -15.2% | [4] 16.5% | [5] -8.25% | [6] 29.1%

COc1cc(C(OC(C)=O)OC(C)=O)c(Cl)c(Cl)c1OC(C)=O
inactive: [1] 16.7% | [2] -2.25% | [3] 9.35% | [4] -5.3% | [5] 12.2% | [6] 18.6%

Cc1cc(=O)[nH]c(NN2C(Cl)C(=O)C2c2ccc([N+](=O)[O-])cc2)n1 (stereo unspecified)
inactive: [1] 15.8% | [2] -24.2% | [3] 12.7% | [4] 2.7% | [5] 3.85% | [6] -18.8%

CN(C)CCN=C1Nc2ccccc2C(=S)N2CSCC12 (stereo unspecified)
inactive: [1] -0.75% | [2] 17.1% | [3] -10.4% | [4] -2.05% | [5] 5.85% | [6] 11.9%

Clc1ccc(-c2cc(-c3ccc(Cl)cc3)n(-c3ccccc3)n2)cc1
inactive: [1] -17.5% | [2] -33.9% | [3] -24.2% | [4] 4% | [5] 6.55% | [6] -9.2%

CC(=O)Oc1cccc2cc3cc(C)cc(OC(C)=O)c3c(OC(C)=O)c12
inactive: [1] -7.15% | [2] 3.8% | [3] 2.95% | [4] -2.95% | [5] 6.5% | [6] 14.7%

Nc1ccc(S(=O)(=O)NNc2nc(N3CCCCC3)nc(N3CCCCC3)n2)cc1
inactive: [1] -1.3% | [2] 1.95% | [3] 10.2% | [4] 7.9% | [5] -11.7% | [6] -5%

COc1ccc(N2C(=O)C3c4[nH]c5ccccc5c4C4CC(C)CC(C)C4C3C2=O)cc1 (stereo unspecified)
inactive: [1] 53% | [2] 0.65% | [3] 8.85% | [4] -25.2% | [5] 41% | [6] 14.7%

CCc1cccc(C(=O)O)c1N
inactive: [1] 26.4% | [2] 5.75% | [3] 15.7% | [4] 3.65% | [5] -3.75% | [6] 0.9%

CC(=O)C/C(C)=N\NC(=O)c1ccc([N+](=O)[O-])cc1
inactive: [1] -6.15% | [2] -16.8% | [3] 5.65% | [4] 7.35% | [5] 9.9% | [6] 19.6%

COc1ccc(-c2nc(N)nc3c2CN(CCC(=O)O)C3=O)cc1
inactive: [1] 0.9% | [2] -18.2% | [3] 12% | [4] -8.6% | [5] 7.45% | [6] 3.9%

CC(Br)C(=O)NCC(=O)NCC(=O)O (stereo unspecified)
inactive: [1] 31.9% | [2] -14.9% | [3] -4.2% | [4] 16.4% | [5] 16.9% | [6] -4.75%

CC(=O)Nc1ccc(/C=N/NC(N)=S)cc1
inactive: [1] 7.4% | [2] -7.35% | [3] 17% | [4] 12.4% | [5] 3.05% | [6] 13%

CNC1C(O)C(OC2C(N)CC(N)C(OC3OC(CN)C(O)C(O)C3O)C2O)OCC1(C)O (stereo unspecified)
inactive: [1] 27.1% | [2] -17.1% | [3] -12.7% | [4] 4.85% | [5] 9.9% | [6] 20.6%

Cc1ccc2sc3nc4ccccc4nc3c2c1
inactive: [1] 12.1% | [2] 3.5% | [3] -1.95% | [4] -4.25% | [5] 5.8% | [6] -1.25%

CCCCCCCCCCCCCCCc1c(NC(C)(CC)[P+](=O)O)c(=O)n(C)n1C (stereo unspecified)
inactive: [1] -41.5% | [2] -32.5% | [3] -7.45% | [4] -29.9% | [5] -12.2% | [6] -18.8%

O=C1CC(c2ccccc2)C(c2ccccc2)C1C(=O)OC1CCCCC1 (stereo unspecified)
inactive: [1] 0.5% | [2] 2.85% | [3] 0.65% | [4] -62.5% | [5] 0.55% | [6] -15.4%

O=C(CCl)Nc1ccc(SSc2ccc(NC(=O)CCl)cc2)cc1
inactive: [1] 33.8% | [2] 13% | [3] 47.1% | [4] 43.2% | [5] 10.1% | [6] 12.9%

CC[C@@]12CCC(=S)N(CCSc3ccccc3)[C@@H]1c1c(n(S(=O)(=O)c3ccc(OC)cc3)c3ccccc13)CC2
inactive: [1] -38% | [2] -18.1% | [3] 0.3% | [4] -15.9% | [5] 0.7% | [6] -5.3%

COC(=O)c1nc2nnc(N)n2c(-c2ccc(Cl)cc2)c1C
inactive: [1] -6.3% | [2] 11.1% | [3] 7.25% | [4] -15.9% | [5] -4.35% | [6] 0.75%

CCCCCc1c2c(c(CCCCC)c3c1-c1cccc4cccc-3c14)-c1ccc(C)cc1C2
inactive: [1] -29.7% | [2] -9.95% | [3] -30.9% | [4] -18.1% | [5] -0.3% | [6] -19.4%

O=C1C(c2ccccc2)=C(O)c2cccc3cccc1c23
inactive: [1] -24.4% | [2] -33.5% | [3] -13% | [4] 13.4% | [5] -3.65% | [6] -57.6%

O=[N+]([O-])c1cccc(/C=C/COc2ccccc2)c1
inactive: [1] -1.35% | [2] -10.4% | [3] -10.8% | [4] -48.7% | [5] 10.6% | [6] -18.9%

CCC(CCN(C)C)(OC(C)=O)c1ccccc1 (stereo unspecified)
inactive: [1] 10.4% | [2] -0.55% | [3] -3% | [4] 11.7% | [5] 30.9% | [6] -15.8%

O=C(O)C(=O)Cc1ccccc1
inactive: [1] 11.2% | [2] -14.2% | [3] -4.85% | [4] 19.9% | [5] 0.85% | [6] 14.9%

CCOC(=O)c1ccc(NP(=O)(Nc2ccc(C(=O)OCC)cc2)c2ccc(N)cc2)cc1
inactive: [1] -5.65% | [2] -17.4% | [3] -2.25% | [4] -65.7% | [5] 0.85% | [6] 4.25%
